The results in this text go back to PubChem BioAssay (EPA / NIEHS).

What is called AC50 is the concentration at which the activity in the assay is half-maximal.

Assay [1] is described as follows: CCTE_Mundy_HCI_Cortical_Synap_Neur_Matur_NeuriteSpotCountPerNeuron: CCTE's Synaptogenesis and Neurite Maturation Assay in rat cortical cells for Neurite Spot Count per Neuron Count, Mundy Lab (AID 2284215). The method, boiled down:
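Rat primary cortical cultures given AraC at DIV 5, dosed from DIV 7 to DIV 12 with media change. Fixed, stained for MAP2, synaptophysin and Hoechst; neurite-associated synaptophysin puncta per neuron quantified by high-content imaging versus DMSO.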

The nature of assay [2]: CCTE_Mundy_HCI_Cortical_Synap_Neur_Matur_SynapseCount: CCTE's Synaptogenesis and Neurite Maturation Assay in rat cortical cells for Synapse Count, Mundy Lab (AID 2284218). An outline of the steps:
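Endpoint: synapses/neuron by HCI (synaptophysin puncta on MAP2-labelled neurites, Hoechst nuclei). Rat primary cortical cells, AraC DIV 5, dosed DIV 7, fixed DIV 12; DMSO negative control.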

Assay [3] in a line: CCTE_Mundy_HCI_Cortical_Synap_Neur_Matur_NeuriteCount: CCTE's Synaptogenesis and Neurite Maturation Assay in rat cortical cells for Neurite Count, Mundy Lab (AID 2284222). The method, boiled down: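 Rat cortical neurons, 96-well; AraC DIV 5; chemical + media change DIV 7; end DIV 12. Fix PFA/Hoechst, anti-MAP2 + anti-synaptophysin IF. HCI neurite count vs DMSO baseline.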
Assay [4] in a line: CCTE_Mundy_HCI_Cortical_Synap_Neur_Matur_CellBodySpotCount: CCTE's Synaptogenesis and Neurite Maturation Assay in rat cortical cells for Cell Body Spot Count, Mundy Lab (AID 2284223). An outline of the steps: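 Primary rat cortical cultures, AraC added at DIV 5; dosed DIV 7 through DIV 12 […]. Fixed, stained for MAP2 and synaptophysin with Hoechst; cell body-associated synaptophysin puncta per neuron counted by high-content imaging, loss vs DMSO.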

Assay [5] is described as follows: CCTE_Mundy_HCI_hNP1_Pro_ResponderAvgInten: CCTE's Proliferation Assay in human neuroprogenitor cells, Mundy Lab (AID 2284224; active = hit-call score of the fitted dose curve at least 0.9, where 1 is the maximum;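 note: human neural progenitor cells hNP1 derived from WA09 embryonic stem cells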). An outline of the steps: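 Human neuroprogenitors (hNP1, WA09 lineage) receive test chemical after 40 to 44 hours of attachment. A four-hour BrdU pulse begins twenty hours later, followed by fixation and high content imaging; signal is referenced to DMSO controls.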

Assay [6] in a line: UKN2_HCS_IMR90_cell_viability: Viability Assessment in the University of Konstanz (UKN) Leist Lab Neural Crest Cell Migration Assay in human induced IMR90 Pluripotent Stem Cells (UKN2) (AID 2284233).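 Note: viability of neural crest cells differentiated from IMR90 iPSC measured by calcein-AM fluorescence imaging; cells exposed to compound for 24 h after a 24 h migration phase.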 An outline of the steps: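 cMINC format, iPSC-derived neural crest (IMR90); 24 h migration (EGF/FGF, N2-S), then 24 h toxicant. Calcein-AM/H-33342 stain 30 min; fluorescence intensity by HCS; DMSO-normalised, bidirectional fitting.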

Assay [7] in a line: CCTE_Mundy_HCI_hNP1_Casp3_7: CCTE's Caspase-Glo 3/7 Assay in human neuroprogenitor cells for Apoptosis, Mundy Lab (AID 2284240). An outline of the steps: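 Neuroepithelial-lineage stem cells from WA09 embryonic cells were treated with chemicals after 40–44 h of culture. Twenty-four hours later, caspase-3/7 activation was detected luminescently after a 30 min room-temperature reagent step, with DMSO as baseline.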

A short description of assay [8]: CCTE_Mundy_HCI_hNP1_CellTiter: CCTE's Cell Titer-Glo 2 Assay in human neuroprogenitor cells for Viability, Mundy Lab (AID 2284241; active = hit-call score of the fitted dose curve at least 0.9, where 1 is the maximum;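 note: a hit is a drop in ATP luminescence versus DMSO meaning reduced viability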). An outline of the steps:
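Measures ATP content in human neural progenitors derived from WA09 embryonic cells. Read-out at 26.5 hours after dosing, with DMSO serving as the negative control and baseline.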
For orientation: In ATP-based viability assays light output follows the ATP content of the culture.

A short description of assay [9]: CCTE_Mundy_HCI_Cortical_Synap_Neur_Matur_NeuronCount: CCTE's Synaptogenesis and Neurite Maturation Assay in rat cortical cells for Neuron Count, Mundy Lab (AID 2284242; active = hit-call score of the fitted dose curve at least 0.9, where 1 is the maximum;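 note: hits reduce neuron count versus DMSO baseline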). The method, boiled down: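 Measured at DIV 12: fluorescently labelled neurons (Hoechst nuclei, MAP2) in rat primary cortical cultures, counted by high-content imaging. AraC suppressed glia from DIV 5; DMSO served as negative control.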

Assay [10] in a line: IUF_NPC2c_oligodendrocyte_migration_120hr: Leibniz Research Institute for Environmental Medicine (IUF) 120-hour Neural Progenitor Cell Migration Assay for Oligodendrocyte Migration (NPC2c) (AID 2284297).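 Note: O4-positive oligodendrocyte migration distance divided by radial glia migration distance.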 An outline of the steps: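 Human fetal neural progenitor spheres (0.3 mm) are plated on poly-D-lysine/laminin in N2 differentiation medium and exposed for 120 h, with half-medium renewal at day 3. Oligodendrocyte (O4+) migration distance comes from ICC imaging, normalised to radial glia migration.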

Assay [11] in a line: IUF_NPC2a_radial_glia_migration_120hr: Leibniz Research Institute for Environmental Medicine (IUF) 120-hour Neural Progenitor Cell Migration Assay for Radial Glia Migration (NPC2a) (AID 2284298). The method, boiled down: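 Human fetal-cortex neural progenitor spheres (0.3 mm) plated on poly-D-lysine/laminin in N2 differentiation medium, exposed 120 h at 37C with half-medium renewal at day 3. Radial glia migration distance (um) measured from Hoechst-stained nuclei images; DMSO baseline.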

Assay [12] in a line: IUF_NPC2a_radial_glia_migration_72hr: Leibniz Research Institute for Environmental Medicine (IUF) 72-hour Neural Progenitor Cell Migration Assay for Radial Glia Migration (NPC2a) (AID 2284299). The method, boiled down: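 Spheres of human primary neural progenitors migrate on poly-D-lysine/laminin under compound exposure at 37C, 5% CO2. The 72 h radial glia migration distance comes from brightfield images, measured manually.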

Assay [13] in a line: IUF_NPC2b_neuronal_migration_120hr: Leibniz Research Institute for Environmental Medicine (IUF) 120-hour Neural Progenitor Cell Migration Assay for Neuron Migration (NPC2b) (AID 2284300). The method, boiled down: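 0.3 mm hNPC spheres on poly-D-lysine/laminin in N2 differentiation medium exposed 120 h, half-medium refresh day 3; 7 concentrations, DMSO max 0.1%. Neuron (TUBB3) distance from sphere core by ICC imaging, normalised to radial glia migration.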

Assay [14] can be described thus: IUF_NPC3_neuronal_differentiation_120hr: Leibniz Research Institute for Environmental Medicine (IUF) 120-hour Neuronal Differentiation Assay (NPC3) (AID 2284301). The method, boiled down:
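Neuronal differentiation of primary human neural progenitors measured by high-content imaging: percent TUBB3+ of Hoechst+ nuclei within migrated area at 120 h, seven-point serial dilution plus solvent control, gain or loss relative to DMSO.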

Assay [15] is described as follows: IUF_NPC4_neurite_length_120hr: Leibniz Research Institute for Environmental Medicine (IUF) 120-hour Neuronal Morphology Assay for Neurite Length (NPC4) (AID 2284302). The method, boiled down: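 Neurons from differentiating human fetal neural progenitor spheres are scored for average neurite length after five days of compound exposure. Fitting uses DMSO as negative control.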

Assay [16] can be described thus: IUF_NPC2-5_cytotoxicity_72hr: Cytotoxicity Assessment at 72 hours in the Leibniz Research Institute for Environmental Medicine (IUF) Neural Progenitor Cell Migration and Differentiation Assay for Cytotoxicity (NPC2-5) (AID 2284306; active = hit-call score of the fitted dose curve at least 0.9, where 1 is the maximum;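 note: LDH release into supernatant measured by resorufin fluorescence marking membrane damage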). An outline of the steps: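 Primary human neural progenitor spheres migrate and differentiate on laminin. Compound is present from the start of differentiation, with DMSO kept at or below 0.1%. At 72 h, supernatant LDH is quantified fluorometrically, with values fitted in the positive direction.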

A short description of assay [17]: IUF_NPC2-5_cytotoxicity_120hr: Cytotoxicity Assessment at 120 hours in the Leibniz Research Institute for Environmental Medicine (IUF) Neural Progenitor Cell Migration and Differentiation Assay (NPC2-5) (AID 2284307; active = hit-call score of the fitted dose curve at least 0.9, where 1 is the maximum). The method, boiled down:
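Human fetal (GW 16-19) neural progenitor spheres (0.3 mm) plated on poly-D-lysine/laminin in N2 differentiation medium, exposed 120 h with half-medium renewal at day 3; 7 concentrations plus solvent control, DMSO ≤0.1%. LDH release in supernatant read by resorufin fluorescence.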

The nature of assay [18]: IUF_NPC2-5_cell_number_120hr: Cell Number Assessment at 120 hours in the Leibniz Research Institute for Environmental Medicine (IUF) Neural Progenitor Cell Migration and Differentiation Assay (NPC2-5) (AID 2284308).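 Note: count of Hoechst-stained nuclei in migration zone around plated human neural progenitor spheres.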 The method, boiled down:
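Human fetal neural progenitor spheres (0.3 mm) plated on poly-D-lysine/laminin in N2 differentiation medium, exposed five days across 7 concentrations with half-medium refresh at day 3. Hoechst-positive nuclei counted in migration area at 120 h, relative to DMSO.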

Assay [19] is described as follows: IUF_NPC2-5_viability_120hr: Viability Assessment at 120 hours in the Leibniz Research Institute for Environmental Medicine (IUF) Neural Progenitor Cell Migration and Differentiation Assay (NPC2-5) (AID 2284312). The method, boiled down:
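Human fetal (GW 16-19) neural progenitor spheres of 0.3 mm were plated on poly-D-lysine/laminin in N2 differentiation medium and exposed from day 0 for 120 h, with half-medium refresh at day 3. Viability was read as alamar blue resazurin-to-resorufin fluorescence against DMSO.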

Assay [20] is described as follows: IUF_NPC1_cytotoxicity_72hr: Cytotoxicity Assessment at 72 hours in the Leibniz Research Institute for Environmental Medicine (IUF) Neural Progenitor Cell Proliferation Assay (NPC1) (AID 2284332; active = hit-call score of the fitted dose curve at least 0.9, where 1 is the maximum;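 note: rising LDH signal means more cytotoxicity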). An outline of the steps:
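Readout is fluorescence from LDH-dependent resazurin conversion, sampled from culture medium after compound contact lasting 72 h. Each well holds one 0.25-0.35 mm human progenitor sphere kept at 37C, 5% CO2 with EGF and FGF.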

The nature of assay [21]: CCTE_Mundy_HCI_iCellGluta_NOG_NeuronCount: CCTE's Neurite Outgrowth Assay in iCellGluta cells for Neuron Count, Mundy Lab (AID 2284340; active = hit-call score of the fitted dose curve at least 0.9, where 1 is the maximum;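 note: cells fixed about 48 h after compound addition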). The method, boiled down:
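Neuron count read by automated high-content imaging of Hoechst 33342 and betaIII-tubulin/Alexa Fluor-488 labelling in human iPSC glutamatergic neurons. Activity fitted relative to DMSO.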

Assay [22] in a line: CCTE_Mundy_HCI_iCellGluta_NOG_NeuriteCount: CCTE's Neurite Outgrowth Assay in iCellGluta cells for Neurite Count, Mundy Lab (AID 2284342; active = hit-call score of the fitted dose curve at least 0.9, where 1 is the maximum;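 note: chemical exposure about 48 hours starting 2 hours after plating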).

The structures appear in SMILES notation. Results filed as inconclusive are left out. The source made the active and inactive calls. Rule for the calls, unless noted: active = hit-call score of the fitted dose curve at least 0.9, where 1 is the maximum; inactive = score below 0.9.

In the case of `CC1(C)[C@H](C=C(Cl)Cl)[C@H]1C(=O)OCc1c(F)c(F)cc(F)c1F`, the AC50 is 9.68 µM (active) in assay [1]; 9.74 µM (active) in assay [2]; 11.9 µM (active) in [3]; 12.8 µM (active) in assay [4]; 22 µM (active) in assay [5]; 26.7 µM (active) in assay [7]. Further, the AC50 in assay [8] was 23.2 µM (active); in assay [9], 8.94 µM (active); in assay [21] it was 21.7 µM (active); in [22], 19.9 µM (active). The result in assay [6], in assay [10], in assay [11], in assay [12], in [13] and in assay [14] was inactive. Besides, the compound was called inactive in assay [15], in assay [16], in assay [17], in assay [18], in assay [19] and in assay [20].
